Many of the other results were omitted from the sample, so hits are more common in it than they were.
Dicer inh: inhibitors of Dicer pre-microRNA processing, primary screen, biochemical, cat-ELCCA, chemiluminescence; actives 6% (n = 47,000); Endoribonuclease Dicer (Homo sapiens), Q9UPY3; cat-ELCCA pre-miR-21 Dicer processing; active compounds read high; z-score at 25 µM; in the data active = z-score above about 3, passing the limit was not always enough;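 also: plate controls were vehicle for no effect and no enzyme for full effect; higher signal means more uncleaved substrate so more Dicer inhibition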
Target sequence (Q9UPY3 whole entry, looked up): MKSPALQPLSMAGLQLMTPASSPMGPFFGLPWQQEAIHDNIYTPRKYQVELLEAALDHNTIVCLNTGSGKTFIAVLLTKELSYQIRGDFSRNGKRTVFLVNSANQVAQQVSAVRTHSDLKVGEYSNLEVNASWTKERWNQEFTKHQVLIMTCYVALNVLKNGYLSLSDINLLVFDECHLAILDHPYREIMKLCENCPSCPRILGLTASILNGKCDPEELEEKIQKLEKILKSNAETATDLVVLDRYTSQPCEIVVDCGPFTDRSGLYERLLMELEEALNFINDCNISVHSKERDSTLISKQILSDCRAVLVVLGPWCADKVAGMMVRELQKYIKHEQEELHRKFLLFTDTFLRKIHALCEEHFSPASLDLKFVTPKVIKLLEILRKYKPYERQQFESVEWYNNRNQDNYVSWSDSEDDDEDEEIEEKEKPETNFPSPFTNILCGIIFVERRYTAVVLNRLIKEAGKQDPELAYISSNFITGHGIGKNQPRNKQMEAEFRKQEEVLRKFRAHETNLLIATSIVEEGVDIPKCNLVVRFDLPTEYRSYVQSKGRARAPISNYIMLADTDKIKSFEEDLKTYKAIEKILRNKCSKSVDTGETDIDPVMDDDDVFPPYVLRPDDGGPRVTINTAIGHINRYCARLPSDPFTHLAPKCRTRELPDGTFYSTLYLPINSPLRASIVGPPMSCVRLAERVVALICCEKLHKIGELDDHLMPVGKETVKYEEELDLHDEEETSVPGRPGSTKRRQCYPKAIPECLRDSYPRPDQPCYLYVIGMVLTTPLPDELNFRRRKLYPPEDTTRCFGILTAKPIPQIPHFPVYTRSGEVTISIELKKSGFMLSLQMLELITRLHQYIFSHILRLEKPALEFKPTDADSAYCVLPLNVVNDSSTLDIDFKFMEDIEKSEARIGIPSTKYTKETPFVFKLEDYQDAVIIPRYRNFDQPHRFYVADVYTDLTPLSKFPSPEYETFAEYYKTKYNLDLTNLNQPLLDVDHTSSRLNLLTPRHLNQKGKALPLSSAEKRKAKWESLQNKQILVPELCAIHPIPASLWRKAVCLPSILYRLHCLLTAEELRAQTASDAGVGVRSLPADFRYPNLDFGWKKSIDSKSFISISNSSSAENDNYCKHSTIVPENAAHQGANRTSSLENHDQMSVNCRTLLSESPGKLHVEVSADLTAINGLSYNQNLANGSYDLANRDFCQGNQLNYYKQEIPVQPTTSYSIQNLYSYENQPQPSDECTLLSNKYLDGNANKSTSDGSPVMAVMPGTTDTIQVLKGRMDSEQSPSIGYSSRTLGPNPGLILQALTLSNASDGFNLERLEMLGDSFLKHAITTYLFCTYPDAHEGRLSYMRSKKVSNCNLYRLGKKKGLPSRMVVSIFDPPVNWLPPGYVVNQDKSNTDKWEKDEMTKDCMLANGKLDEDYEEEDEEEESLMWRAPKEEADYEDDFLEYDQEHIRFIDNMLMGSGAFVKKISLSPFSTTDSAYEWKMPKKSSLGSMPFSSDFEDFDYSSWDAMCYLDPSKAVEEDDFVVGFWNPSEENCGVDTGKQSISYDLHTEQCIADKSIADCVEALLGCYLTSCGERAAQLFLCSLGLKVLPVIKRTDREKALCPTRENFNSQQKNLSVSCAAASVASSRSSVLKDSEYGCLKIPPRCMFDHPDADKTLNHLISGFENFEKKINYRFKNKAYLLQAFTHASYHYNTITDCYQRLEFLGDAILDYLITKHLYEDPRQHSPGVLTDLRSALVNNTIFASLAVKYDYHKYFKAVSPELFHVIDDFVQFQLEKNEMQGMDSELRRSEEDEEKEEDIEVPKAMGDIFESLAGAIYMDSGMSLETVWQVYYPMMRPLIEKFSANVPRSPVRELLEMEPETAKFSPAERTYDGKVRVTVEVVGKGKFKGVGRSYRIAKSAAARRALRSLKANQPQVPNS
Numbers without * were called inactive.

SMILES | Dicer inh
CCOc1cccc(=O)c2c(C)[nH]c(C)c12 | 1.8
COc1ccc(C[C@H](NC(C)=O)C(=O)O)c(Cl)c1OC | -0.79
CCOc1cccc(C2Nc3ccc(C)cc3-c3cc(C)nn32)c1O (configuration not stated) | 1.5
O=C(Nc1cccc(O)c1)C1CC(c2cccc(Br)c2)=NO1 (configuration not stated) | 0.55
Cc1cccc(Nc2nc(-c3ccncc3)cs2)n1 | 2.1
CCOC(=O)c1ccc(N2C(=O)C3Sc4[nH]c(=O)sc4C(c4ccc(OC)cc4)C3C2=O)cc1 (configuration not stated) | -2
CC1CN(c2ccc([N+](=O)[O-])cc2)CC(C)O1 (configuration not stated) | -0.22
COC(=O)C1=C(C)NC2=C(C(=O)CCC2)C1c1ccccn1 (configuration not stated) | 3.3*
CC1CCN(C(=O)N2c3ccccc3Sc3ccccc32)CC1 | -0.44
COC(=O)c1cc(OC)c(OC)cc1NC(=O)CCC(=O)O | -0.09
COC(=O)c1sc(N2C(=O)C(O)=C(C(=O)c3cccs3)C2c2ccc(Cl)cc2)nc1C (configuration not stated) | 3.8*
Cn1c(Oc2ccc(Br)cc2)nc2c1c(=O)n(Cc1ccc(Br)cc1)c(=O)n2C | 1.2
NS(=O)(=O)c1ccccc1Oc1ccc(Cl)cc1Cl | -1.5
O=C1NS(=O)(=O)c2ccccc2S(=O)(=O)c2ccccc21 | 1.1
O=c1[nH]c2cc(Cl)ccc2c(-c2ccccc2)c1Sc1nnnn1-c1ccccc1 | -0.95
CCOC(=O)Cc1csc(NC(=O)COCC(=O)O)n1 | 0.3
COC(=O)c1ccc(C2c3c(oc4ccccc4c3=O)C(=O)N2c2nnc(C(C)C)s2)cc1 (configuration not stated) | 0.12
Nc1nc2c(c(=O)[nH]1)C(c1cccc(Br)c1)CC(=O)N2 (configuration not stated) | 0.8
Fc1ccc(OCc2nnc3n2N=C(c2ccc(Br)cc2)CS3)cc1 | -1
CCCCCCCNc1c2c3c(cccc3n(C)c1=O)C(=O)c1ccccc1-2 | -0.78
COc1ccc(C2CC(=O)C3=C(C2)Nc2ccccc2NC3c2ccc(OC)cc2OC)cc1 (configuration not stated) | 3*
COc1ccc2c(c1)c(=O)oc1c(C)c(OCC(=O)O)ccc12 | -0.95
CCOC(=O)C(=CNc1cc(C(F)(F)F)ccc1N1CCCCC1)C(=O)OCC | -0.79
COCCOC(=O)C1=C(C)NC2=C(C(=O)CC(c3cccs3)C2)C1c1ccc(O)cc1 (configuration not stated) | 3*
O=C(O)C1C2C=CC(C2)C1C(=O)N1CCc2ccccc21 (configuration not stated) | 2.5
SMILES | Dicer inh
Cc1ccc(C)c(NS(=O)(=O)c2ccc3c4c(cccc24)C(=O)N3)c1 | 2.6
C(=C\c1ccccc1)/CN1CCN(C/C=C/c2ccccc2)CC1 | -1.6
Cc1ccc(C)c(C(Nc2ccccn2)c2ccc3cccnc3c2O)c1 (configuration not stated) | 9
CCCC(=O)N1c2cc(C)ccc2C(=C2SC(C(=O)OC)=C(C(=O)OC)S2)C(=S)C1(C)C | 2
Cc1c(C(=O)N(Cc2ccccc2)C2CCS(=O)(=O)C2)oc2ccccc12 (configuration not stated) | 1.1
CCOC(=O)c1oc2cc(O)c(CC)cc2c(=O)c1-c1ccc2c(c1)OCCO2 | 4.5*
Cc1ccc(NC(=S)Nc2ccc(C)cc2C)c(C)c1 | 0.92
CCn1c(NC(C)c2cc(Cl)ccc2O)nc2ccccc21 (configuration not stated) | 2.3
Nc1nc(/C=C/c2ccccc2)nc(-c2ccccc2O)n1 | -0.1
Cc1cc(/C=N\NC(=O)CCc2ccc(O)cc2)c2c(C)ccc(C(C)C)cc1-2 | 1.7
CN(C)c1nc2ccc(O)cc2s1 | 1.5
O=C(NCCCn1ccnc1)C1CC(c2cccc(Br)c2)=NO1 (configuration not stated) | 3.5*
O=C(Cn1cccc(C(F)(F)F)c1=O)Nc1cccc(Cl)c1 | 15
Cc1cc(C)c(S(=O)(=O)Nc2cc(Cl)c3oc(=O)sc3c2)c(C)c1 | 12*
CC(C)N1C(=O)C(=O)c2ccccc21 | -1.7
NC(=S)c1ccc(C(F)(F)F)cc1Cl | -0.1
CCn1c(C(C)Oc2ccc(Cl)cc2)n[nH]c1=S (configuration not stated) | -6.2
CCc1c(C)nc2nc(N)[nH]n2c1=O | 0.42
CC1=C(C(=O)OCCOC(C)C)C(c2ccc(F)cc2)C2=C(CC(c3cccs3)CC2=O)N1 (configuration not stated) | 2.4
Cc1nnc2c(N3CCN(Cc4ccccc4)CC3)nc3ccccc3n12 | -0.28
Clc1ccccc1CNc1nc2ccccc2n1CCN1CCOCC1 | 6.5*
COc1cccc2c1OC1=C(C2)C(=O)CC(C)(C)C1 | -0.28
Cc1cc(S(=O)(=O)NN(C)c2cccc(Cl)c2C#N)cc(C)c1F | -0.13
Nc1ccc(-c2nc(-c3ccccc3)c3cc(N)ccc3n2)cc1 | 80
Cc1ccc(F)cc1NCN1C(=O)c2ccccc2C1=O | 0.29
SMILES | Dicer inh
CCOC(=O)CN1C(=O)C(O)(CC(=O)c2cc(C)ccc2C)c2ccccc21 (configuration not stated) | 1.1
CC1CCC(C)N(C(=O)c2cc3n(n2)C(C(F)(F)F)CC(c2ccco2)N3)C1 (configuration not stated) | 0.82
Cc1cnc(NC(=O)c2ccc3c(c2)OCO3)s1 | 1.6
Cc1cccnc1N1C(=O)C2C3c4ccccc4C(c4ccccc43)C2C1=O (configuration not stated) | 0.69
c1ccc(-c2nc3ccccc3s2)cc1 | -0.24
CS(=O)(=O)c1ccc2nc(NC(=O)CCCC(=O)O)sc2c1 | 0.15
S=c1scc(-c2ccc(Cl)c(Cl)c2)n1Nc1ccccc1 | -0.84
O=C1C(=O)N(CCCN2CCOCC2)C(c2cccnc2)/C1=C(\O)c1ccc(Br)cc1 (configuration not stated) | 1.9
CC(C)(C)NC(=S)N/N=C\c1[nH]ncc1Cl | 5*
Cc1ccc(C)n1-c1ccc(C2(O)CCSc3ccc(F)cc32)cc1 (configuration not stated) | 4*
CC1(C)Cc2c(sc3ncn4nc(-c5cccnc5)nc4c23)C(C)(C)N1 | -0.21
Cn1c(S(=O)(=O)Cc2ccc(Cl)cc2)nc2ccccc21 | -0.41
CCOc1ccc(C2c3c(oc4ccc(F)cc4c3=O)C(=O)N2Cc2ccc3c(c2)OCO3)cc1 (configuration not stated) | 0.97
NS(=O)(=O)c1cc(Cl)ccc1Cl | 0.48
CCOc1ccc(/C=N/NC(=S)Nc2ccc(S(=O)(=O)N3CCCCC3)cc2)cc1 | 7.3*
O=C(CC1SC(=Nc2ccc(O)cc2)NC1=O)Nc1ccc(Br)cc1 (configuration not stated) | 3.8*
O=c1sc2ccccc2n1CCOc1ccccc1Cl | 0.54
CC(C)(CC(=O)O)CC(=O)N1CCCN(c2c(Cl)cncc2Cl)CC1 | 1.9
COc1cccc(-c2nc(-c3ccccc3)no2)c1OC | -0.58
CCOC(=O)Nc1ccc2c(c1)N(C(=O)NC)c1ccccc1CC2 | 3.5*
CC(=O)OC[C@H]1O[C@@H](OC(C)=O)[C@H](N2C(=O)c3ccccc3C2=O)[C@@H](OC(C)=O)[C@@H]1OC(C)=O | -0.02
CCc1cc2c(cc1C(=O)CC1(O)C(=O)Nc3ccc(Br)cc31)C(C)(C)CCC2(C)C (configuration not stated) | 2.2
NS(=O)(=O)c1ccc(Cl)cc1Sc1ccccc1C(=O)O | -0.59
CCOc1ccc2c(c1)C(C)=CC(C)(C)N2C(=O)Nc1ccc(Cl)cc1 | -0.52
O=C1C(Oc2ccccc2)C(c2ccc3c(c2)OCO3)N1CCc1ccc(F)cc1 (configuration not stated) | 1.2
SMILES | Dicer inh
C#CCSc1nnc2[nH]c(=O)cc(N)n12 | 2.7
O=C(Nc1ccc(Cl)cc1)N1N=C2c3ccccc3CCC2C1c1cccs1 (configuration not stated) | -0.38
c1ccc(-c2nc(NCCN3CCOCC3)c3ccccc3n2)cc1 | 3.3*
Cc1ccc(/C(O)=C2\C(=O)C(=O)N(CCCN3CCOCC3)C2c2ccco2)cc1 (configuration not stated) | 3.3*
Cc1cc(C2C(=O)c3ccccc3C2=O)nc2ccccc12 | 0.53
C(=N\Nc1ncc(-c2ccc3c(c2)OCCCO3)s1)/c1cccs1 | 0.37
FC(F)(F)c1ccc(C2=NCCO2)cc1 | 4.8*
COc1ccc(C(=O)Oc2cccc3cccnc23)cc1OC | 2.1

Screening results: PubChem, Center for Chemical Genomics, University of Michigan
